# Test results from PubChem BioAssay (NCATS).
# Results filed as inconclusive are left out. A call without a number means that no potency is given here. Active and inactive are the calls of the source. Unless noted, calls follow the shape of the dose curve; as a rule, active = well fitted curve in the direction sought with a large enough effect; inconclusive = small, poorly fitted or top-dose-only effect, or another doubt; inactive = no such curve, though single readings can be large; an effect the other way counts as inactive or inconclusive.
# Tests used:
# [1] = HEK-293 Cancer Cell Toxicity qHTS against the NCATS CANVASS Library (AID 1347355); also: nearly all actives have a fitted effect of over 65% in size; also: potency is read from the fitted curve at half-maximal effect; as to outcome: series mostly up to about 46 µM
# Summary of the method: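 1000 cells/well, 4 h pre-incubation 37 °C/5% CO2; 11-pnt titration; 72 h; CellTiter-Glo 15 min RT, luminescence.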
# [2] = HPAF-II 24hr Apoptosis Induction qHTS against the NCATS CANVASS Library (AID 1347356)
# Summary of the method: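 500 HPAF-II cells/well; compounds in 11-pnt qHTS; 24 h, 37 C/5% CO2; Caspase-Glo 3/7 added, 15 min RT dark; luminescence read. Doxorubicin control.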
# [3] = HEK293 18hr Apoptosis Induction qHTS against the NCATS CANVASS Library (AID 1347357)
# Summary of the method: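 Caspase-Glo 3/7 luminescence (15 min, room temperature) measured apoptosis after an 18-hour, 37 degrees C exposure of HEK293 cells (500 cells/well) to compounds in 11 points.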
# [4] = HPAF-II 12hr Apoptosis Induction qHTS against the NCATS CANVASS Library (AID 1347358)
# Summary of the method: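 Caspase-Glo 3/7 luminescence (DEVD substrate) reports caspase activity in HPAF-II cells after 12 h compound treatment at 37 degrees C. Compounds were tested in an 11-point series. Doxorubicin served as control.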
# [5] = HEK293 12hr Apoptosis Induction qHTS against the NCATS CANVASS Library (AID 1347361)
# Summary of the method: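 HEK293 cells (500/well, DMEM + 10% FBS) were exposed to natural products across an 11-point series for 12 hours at 37 degrees C. Caspase-3/7 activity was then measured with DEVD luciferase luminescence after 15 min at room temperature.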
# [6] = target: Luciferin 4-monooxygenase (Photinus pyralis) (UniProt P08659); experiment: Firefly luciferase counterscreen qHTS: Assay Interference Panel against the NCATS CANVASS Library (AID 1347363); also: series mostly up to about 57 µM
# Chain of Luciferin 4-monooxygenase (Photinus pyralis) (P08659 whole entry, looked up): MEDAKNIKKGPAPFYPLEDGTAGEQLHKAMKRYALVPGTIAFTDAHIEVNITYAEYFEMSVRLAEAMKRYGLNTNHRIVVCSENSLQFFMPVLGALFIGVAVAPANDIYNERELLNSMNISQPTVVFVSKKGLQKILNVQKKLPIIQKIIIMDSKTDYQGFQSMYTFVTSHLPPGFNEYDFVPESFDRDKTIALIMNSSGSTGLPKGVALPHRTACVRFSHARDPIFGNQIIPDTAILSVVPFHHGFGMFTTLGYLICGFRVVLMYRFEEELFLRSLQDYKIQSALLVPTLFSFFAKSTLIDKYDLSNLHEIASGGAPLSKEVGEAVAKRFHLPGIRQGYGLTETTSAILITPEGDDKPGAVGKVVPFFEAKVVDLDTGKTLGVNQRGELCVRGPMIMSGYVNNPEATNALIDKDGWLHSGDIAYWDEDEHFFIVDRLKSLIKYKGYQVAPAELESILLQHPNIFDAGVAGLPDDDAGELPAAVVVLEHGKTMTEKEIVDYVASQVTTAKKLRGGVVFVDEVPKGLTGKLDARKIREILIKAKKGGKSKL
# Summary of the method: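 Purified P. pyralis luciferase (0.04 ug/mL, 4x reagent) added to Tris-acetate buffer with 0.013 mM D-luciferin, 0.013 mM ATP and 13.3 mM Mg-acetate; compounds preincubated 15 min, then luminescence read after 5 min, RT.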
# [7] = KB-8-5-11 Cancer Cell Toxicity qHTS against the NCATS CANVASS Library (AID 1347364); also: nearly all actives have a fitted effect of over 75% in size; also: potency is read from the fitted curve at half-maximal effect
# Summary of the method: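 CellTiter-Glo luminescence after 72 h exposure; 500 KB-8-5-11 cells/well, DMEM/10% FBS, 37C, 5% CO2; compounds in 11-pt qHTS. Follow-up confirmation included medium with 1uM tariquidar.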
# [8] = KB-3-1 Cancer Cell Toxicity qHTS against the NCATS CANVASS Library (AID 1347366); also: nearly all actives have a fitted effect of over 75% in size; also: potency is read from the fitted curve at half-maximal effect
# Summary of the method: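 CellTiter-Glo luminescence measured viability after 72 h at 37C. KB-3-1 cells were seeded at 500 per well in DMEM/10% FBS.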
# [9] = qHTS for ATAD5 Agonist screened against the NCATS CANVASS Library (AID 1347367);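 also: luciferase reporter driven by ATAD5 which rises upon DNA damage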
# Summary of the method: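 Genotoxicity via ATAD5-luciferase luminescence after 16 h compound exposure (11-point series) at 37C in HEK293T-ATAD5 cells. CellTiter-Fluor viability read precedes the luminescence read; MMS serves as positive control.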
# [10] = J3T Cancer Cell Toxicity qHTS against the NCATS CANVASS Library (AID 1347371); also: potency is read from the fitted curve at half-maximal effect
# Summary of the method: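 Dog glioma J3T, 500 cells/well; cpd 11-pt qHTS; 72 hr, 37C/5% CO2; CellTiterGlo ATP luminescence readout.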
# [11] = target: Nuclear receptor subfamily 1 group I member 3 (Homo sapiens) (UniProt Q14994); experiment: qHTS for Constitutive Androstane Receptor (CAR) Agonist screened against the NCATS CANVASS Library (AID 1347373);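 also: every well also contained 1.5 µM PK11195 alongside the test compound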
# Chain of Nuclear receptor subfamily 1 group I member 3 (Homo sapiens) (Q14994 whole entry, looked up): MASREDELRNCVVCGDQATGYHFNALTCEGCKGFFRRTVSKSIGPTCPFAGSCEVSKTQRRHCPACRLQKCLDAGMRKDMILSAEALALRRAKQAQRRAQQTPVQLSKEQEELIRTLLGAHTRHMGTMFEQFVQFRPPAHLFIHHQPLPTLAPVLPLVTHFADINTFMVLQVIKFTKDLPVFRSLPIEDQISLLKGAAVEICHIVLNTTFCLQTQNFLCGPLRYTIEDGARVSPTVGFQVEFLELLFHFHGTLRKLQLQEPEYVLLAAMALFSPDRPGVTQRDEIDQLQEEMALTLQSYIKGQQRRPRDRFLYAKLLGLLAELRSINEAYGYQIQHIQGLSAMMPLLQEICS
# Summary of the method: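 Luciferase read-out (ONE-Glo, 30 min RT) of CYP2B6-2.2kb promoter activity in double-stable HepG2-hCAR cells after 24hr compound exposure with 1.5uM PK11195 present; viability measured first by CellTiter-Fluor.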
# [12] = 10-beta competent E. coli microbial cell viability qHTS against the NCATS CANVASS Library (AID 1347376); also: series mostly up to about 46 µM
# Summary of the method: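 Luminescence from BacTiter-Glo ATP detection served as the viability read-out; bacteria (0.2 OD) had been incubated overnight at 37C with pin-transferred compounds at 11 concentrations.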
# [13] = DH5-alpha competent E. coli microbial cell viability qHTS against the NCATS CANVASS Library (AID 1347377); conditions: outcome: dose series up to 46.1 µM unless noted
# Summary of the method: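 Luminescent ATP read-out (BacTiter-Glo, 20 min RT) after overnight 37C culture of DH5-alpha E. coli with compounds; daunomycin control at 0.2 nM–9.2 uM final.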
# [14] = qHTS for H2AX Agonists against the NCATS CANVASS Library (AID 1347378)
# Summary of the method: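 Phospho-H2AX (S139) in CHO-K1 lysates measured by HTRF, reported as 665/615 nm emission ratio after 24 hr antibody incubation at room temperature. Cells were first treated with a compound series for 3 hr at 37C (0.76% DMSO final).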
# [15] = Inflammasome Signaling qHTS Counterscreen: IL-1-beta AlphaLISA counterscreen against the NCATS CANVASS Library (AID 1347381);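 also: cell-free check with purified IL-1β in medium and no THP-1 cells; series mostly up to about 57 µM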
# Summary of the method: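 Here, no cellular stimulation occurs; compounds in an 11-point series meet 4 pg purified IL-1-beta directly. Bead-based AlphaLISA detection follows (1 h acceptor/antibody, then 30 min donor, dark, room temperature), with excitation at 680 nm.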
# [16] = Cytotoxicity qHTS for assessment of Hepg2 cells membrane integrity screened against the NCATS CANVASS Library (AID 1347387)
# Summary of the method: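 LDH release read by fluorescence (560 nm ex/590 nm em) after CytoTox-ONE addition and 10 min RT; signal tracks lysed cells. HepG2, 2000 cells/well, plated overnight; compound 5 hr, 37C, 5% CO2, final 0.59 nM - 46 uM, 11 points.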
# [17] = qHTS for activators of dead-cell proteases activity screened against the NCATS CANVASS Library (AID 1347392);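 also: luminescence from protease leaking out of membrane-damaged cells cleaving impermeant substrate; rising signal means more cytotoxicity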
# Summary of the method: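 HepG2, 2000 cells/well, 18 h attach; cpd 11-pt, 5 h 37C 5% CO2; CytoTox-Glo (AAF-aminoluciferin) 15 min RT; luminescence read.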
# [18] = Redox Reaction Profiling qHTS: Assay Interference Panel against the NCATS CANVASS Library (AID 1347401); also: potency is read from the fitted curve at half-maximal effect
# Summary of the method: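 Fluorescence read-out (525 nm excitation, 598 nm emission) at time zero and after 15 min in the dark tracked resorufin formation. Mix: 5 uM resazurin, 200 uM DTT, HEPES pH 7.3 buffer with NaCl.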
# [19] = qHTS for inhibitors of Rabies Virus screened against the NCATS CANVASS Library (AID 1347402; calls by dose curve; also: series mostly up to about 46 µM)
SMILES,Potency [1],outcome [2],outcome [3],outcome [4],outcome [5],Potency [6],Potency [7],Potency [8],Potency [9],Potency [10],Potency [11],outcome [12],outcome [13],Potency [14],outcome [15],outcome [16],outcome [17],Potency [18],outcome [19]
CO[C@@H](/C=C/CC/C=C/C(=O)O)[C@@H](O)[C@H](C)/C=C(\C)[C@H](O)[C@H](C)C(=O)CCCC1CC(=O)NC(=O)C1,inactive,inactive,inactive,inactive,inactive,inactive,inactive,inactive,inactive,inactive,inactive,inactive,inactive,inactive,inactive,inactive,inactive,inactive,inactive
CCCCC1CC[C@H]2CCCC(CCC)N12 (stereo partly specified),inactive,inactive,inactive,inactive,inactive,inactive,inactive,inactive,inactive,inactive,inactive,inactive,inactive,inactive,inactive,inactive,inactive,inactive,inactive
CC(C)CC1C(=O)O[C@H](C(C)C)C(=O)N(C)C(CC(C)C)C(=O)O[C@@H](C(C)C)C(=O)N(C)C(CC(C)C)C(=O)O[C@H](C(C)C)C(=O)N(C)C(CC(C)C)C(=O)O[C@@H](C(C)C)C(=O)N1C (stereo partly specified),2350 nM (active),inactive,inactive,inactive,inactive,inactive,9.35 µM (active),9.35 µM (active),inactive,inactive,inactive,inactive,inactive,inactive,inactive,inactive,inactive,inactive,inactive
CO[C@H]1[C@H](O[C@H]2CC[C@]3(C=O)[C@H]4CC[C@]5(C)[C@@H](C6=CC(=O)OC6)CC[C@]5(O)[C@@H]4CC[C@]3(O)C2)O[C@H](C)[C@H](O)[C@@H]1OC,105 nM (active),inactive,inactive,inactive,inactive,inactive,0.132 µM (active),0.235 µM (active),inactive,372 nM (active),inactive,inactive,inactive,inactive,inactive,inactive,inactive,inactive,–
C/C=C1/CN2CC[C@]34C(=C(C(=O)OC)[C@H]1C[C@H]23)Nc1ccccc14,inactive,inactive,inactive,inactive,inactive,inactive,–,inactive,inactive,inactive,inactive,inactive,inactive,inactive,inactive,inactive,inactive,inactive,inactive
C=C(NC(=O)c1csc(-c2nc3c(cc2O)-c2nc(cs2)C(=O)NC(C(C)O)C(=O)N/C(=C(\C)O)c2nc(cs2)C(=O)NC2c4nc(cs4)C(=O)NC(COC(=O)c4c5c6c(cccc6n4O)COC(=O)[C@@H](OC4C[C@](C)(O)[C@H](N(C)C)[C@H](C)O4)C2OC5)c2nc-3cs2)n1)C(N)=O (stereo partly specified),–,–,–,–,–,–,–,–,–,–,–,–,–,–,–,–,–,–,inactive
C=C[C@]12C=CCN3CC[C@@]4(c5ccccc5NC(=O)[C@@H]4C1)[C@@H]32,inactive,inactive,inactive,inactive,inactive,inactive,inactive,inactive,inactive,inactive,inactive,inactive,inactive,inactive,inactive,inactive,inactive,inactive,inactive
C/C(=C\[C@H](C)C(=O)C[C@H](O)CC1CC(=O)NC(=O)C1)[C@@H]1OC(=O)/C=C/CC/C=C/C=C/[C@@H]1C,148 nM (active),inactive,inactive,inactive,inactive,inactive,2.35 µM (active),1.48 µM (active),inactive,264 nM (active),inactive,inactive,inactive,–,inactive,inactive,inactive,24.1 µM (active),–
C1=C2CCCN[C@H]2C2CC1[C@H]1CCCCN1C2 (stereo partly specified),inactive,inactive,inactive,inactive,inactive,inactive,inactive,inactive,inactive,inactive,inactive,inactive,inactive,inactive,inactive,inactive,inactive,inactive,inactive
C/C=C/[C@@H]1[C@H]2C[C@@H](C)CC[C@@H]2C(C)=C[C@H]1C(=O)c1c(O)c(-c2ccc(O)cc2)c[nH]c1=O,–,inactive,inactive,inactive,inactive,inactive,20.9 µM (active),18.7 µM (active),inactive,inactive,inactive,inactive,inactive,inactive,inactive,inactive,inactive,inactive,–
